# Screening results as filed in PubChem BioAssay.
# A selection: hits, their analogues and other compounds. The true share with any hit is near 21%.
# HCMV antiviral: inhibitors of human cytomegalovirus. activity change, negative = inhibition, % at 57.5 µM. AID 1259415. 410,000 tested, 4.5% active. HFF cells, HCMV-luciferase reporter, 72 h; hits give low values; in the data active = activity change below about -60%; inconclusive = no clear call, values can overlap the other calls; inactive = above about -39%; also: % is scaled to controls: 0 for no effect and ±100 for the full control effect
#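 Two-dose cell screen: HFF monolayers treated with compounds and infected with luciferase-expressing HCMV at 1 PFU/cell, 72 h at 37C, then lysed for luciferase measurement.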
# Pf growth 48h: inhibits P. falciparum growth in the first generation, 48 h; AID 504832; P. falciparum luciferase growth in erythrocytes, 48 h; Potency, µM (highest dose often 28.7 µM), without a hit: top-dose activity change, negative = inhibition, usual class: inhibitors; 310,000 tested, 5.9% active; also: potency is read from the fitted curve at half-maximal effect; % is scaled to controls: 0 for no effect and ±100 for the full control effect
#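 Firefly luciferase activity from engineered P. falciparum reports growth; inhibitors lower the luminescent signal. Cultures contained 2% hematocrit erythrocytes at 0.1% final parasitemia.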
# Shiga inhibitor: Shiga toxin inhibition | Vero cells, Shiga toxin protein synthesis inhibition reporter | inhibition, % at 38.7 µM | 290,000 tested, 9.2% active | AID 2315; in the data active = inhibition mostly above about 28%, no sharp cut-off; inactive = mostly below about 43%; also: 0% is about no effect
# CHX counter: affects cycloheximide protein synthesis inhibition readout, counter-screen; max response, %; 300,000 tested, 12% active; cell reporter, cycloheximide protein synthesis inhibition counterscreen; in the data active = max response mostly above about 13%, no sharp cut-off; inactive = mostly below about 14%; also: read at 38.3 µM for the half of the compounds with a filed dose; 0% is about no effect
# Pf growth 96h: P. falciparum growth inhibition at 96 hour, primary screen for plastid delayed-death inhibitors; P. falciparum luciferase reporter growth, 96 h; Potency, µM (series often up to 28.7 µM), for inactives: at the top dose activity change, negative = inhibition, most hits filed as inhibitors; 320,000 tested, 6.9% active; also: potency is read from the fitted curve at half-maximal effect; % is scaled to controls: 0 for no effect and ±100 for the full control effect
#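 Delayed-death screen, second-generation endpoint: infected erythrocytes, 2% hematocrit, 0.05% parasitemia final; 96 hours at 37 C, 5% CO2; luciferase detection reagent; luminescence decrease equals reduced growth.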
# HCV inh: HCV inhibition. Huh7.5.1 HCVcc-Cre infection, luciferase reporter, 44 h. Potency, µM (top dose mostly 41.8 µM), inactives show at the top dose activity change, negative = inhibition, usual class: inhibitors. AID 651820. 340,000 tested, 3.4% active; also: potency is read from the fitted curve at half-maximal effect; % is scaled to controls: 0 for no effect and ±100 for the full control effect
#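 HCVcc-Cre virus at an moi near 0.5 was added right after compound to cells cultured 4 h from seeding (1,000 cells/well). Luciferase activity was determined 44 h later, 15 min after substrate addition at RT.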
# * hit, by the source's call; ? = inconclusive; . = no result given. Unless noted, calls follow the shape of the dose curve; as a rule, active = well fitted inhibition curve with a large enough effect; inconclusive = small, poorly fitted or top-dose-only effect, or another doubt; inactive = no such curve, though single readings can be large or run the other way.
SMILES,HCMV antiviral,Pf growth 48h,Shiga inhibitor,CHX counter,Pf growth 96h,HCV inh
CC(C)COP(=O)(c1ccc(N(C)C)cc1)C(O)c1ccc(Br)cc1 (centres undefined),?,?,-3,3,10µM*,-19%
O=C(CN1C(=O)C2CCCCN2c2ccc(C(=O)N3CCCC3)cc21)NCc1ccccc1 (centres undefined),-10,.,.,.,.,.
Cc1ccc(-n2nnnc2SCC(=O)c2c(N)n(C3CC3)c(=O)[nH]c2=O)c(C)c1,16,10µM*,.,.,5.9µM*,3%
Oc1cccc(Nc2ncnc3ccccc23)c1,-18,-16%,3,13,11%,?
O=C(NCc1ccccc1Cl)c1ccccc1Oc1ccccc1,?,-14%,-1,-1,?,-3%
CC(=O)N(c1ccccc1)c1nnc(-c2cnc(C)cn2)s1,190,0%,68*,29*,18%,10%
Cc1nn(-c2ccccn2)c2nc(-c3cccs3)cc(C(=O)NCc3ccco3)c12,-37,.,39,19*,10µM*,35µM*
Cc1ccc(C)c(NC(=O)CN2C(=O)NC(CCc3ccccc3)C2=O)c1 (centres undefined),30,.,.,.,.,12%
COc1cc(C(=O)OCc2cc3ccccc3[nH]c2=O)cc(OC)c1OC,-86*,-10%,-2,-1,22%,-3%
CCOC(=O)N1CCC(NC(=O)c2cc(C(=O)NC3CCCC3)ccc2CO)CC1,25,6%,-3,-1,?,5%
Cc1ccc(Cn2ccnc2SCC(=O)Nc2ccc3c(c2)OCO3)cc1,-29,.,.,.,.,.
CN(c1ccc(C(=O)Nc2ccc(CC#N)cc2)cc1)S(C)(=O)=O,-1,32%,58*,19,70%,5%
Cc1nn(-c2ccc(F)cc2)c2nc(N)c(C#N)c(-c3ccc(O)c(O)c3)c12,33,10µM*,-21,6,10µM*,?
C/C(=N\NC(=O)c1cc(C)nc2ccccc12)c1ccc([N+](=O)[O-])cc1,16,?,-1,6,-26%,-24%
COc1cc2ccccc2cc1C(=O)Nc1ccc2oc(-c3ccc(F)cc3Cl)nc2c1,32,.,.,.,.,.
O=C(/C=C/c1ccc(Cl)cc1)Nc1ccc(N2CCCCC2)cc1,5,0%,38,2,-5%,23%
Fc1ccc2c(c1)[C@H]1OCC[C@H]1[C@@H](c1ccco1)N2,18,22%,8,5,-22%,1%
CCc1ccc(N2CCN(CCNC(=O)Nc3ccc(OC)cc3)CC2)cc1,18,2%,.,-3,?,5%
Cc1ccnc(NC(=O)C2CCCN(S(=O)(=O)c3cnc[nH]3)C2)c1 (centres undefined),7,0%,-5,21,?,7%
COCCNC(=O)CSc1nc(-c2ccccc2)cs1,34,51%,45*,25*,281%,-16%
Cc1ccc(-n2nnnc2-c2ccccc2)cc1,-21,-10%,-8,6,65%,4%
COC(=O)/C(C#N)=C/c1c[nH]c2ccccc12,68,7%,103*,37*,?,-7%
C#CCOc1ccccc1/C=N/NC(=O)c1ccccc1OCc1ccccc1,?,?,-19,11,10µM*,?
CC(C)c1ccc(NC(=O)C2Cc3c(-c4cccc(C(N)=O)c4)ccnc3O2)cc1 (centres undefined),11,.,.,.,.,.
CCn1c(COc2cc(C)cc(C)c2)nnc1SCC(=O)N1CCN(c2ccccc2)CC1,?,?,-15,-2,?,?
SMILES,HCMV antiviral,Pf growth 48h,Shiga inhibitor,CHX counter,Pf growth 96h,HCV inh
COCCCN1C(=O)c2ccccc2CC1(C)C(=O)NC1CCCCC1 (centres undefined),41,.,.,.,.,.
CC(C)(C)c1ccc(C(=O)NCC(=O)OCC(=O)Nc2ccccc2[N+](=O)[O-])cc1,-26,26%,45*,41*,53%,20%
Cc1ccc(CNC(=O)CSc2nc3ccccc3[nH]2)cc1,14,7%,14,15*,0%,8%
N#Cc1ccc(C(=O)Nc2nnc(-c3ccco3)o2)cc1,-4,?,37,13,?,?
Cc1ccc(NC(=O)CN(C)C(=O)c2ccccc2Sc2ccccc2C#N)cc1,1,-1%,.,.,7%,?
COC(=O)C(/C=C/c1ccccc1)(c1cn(C)c2ccccc12)C(Nc1ccccc1)c1ccccc1 (centres undefined),28,.,.,.,.,.
O=C(c1ccc(S(=O)(=O)N2CCCCC2)cc1)N1CCc2ccccc2C1,-29,?,-22,1,3.3µM*,-15%
Cc1cc(N/N=C/c2ccccc2O)nc(N2CCOCC2)n1,9,10µM*,30,8,?,?
COc1ccc(/C=C/CN2CCN(Cc3cccc(OC)c3)C(CCO)C2)cc1 (centres undefined),-24,?,-7,-1,?,-8%
Nc1c(Cl)cc(-c2csc(N3CCCC3c3nc4cc(Cl)c(Cl)cc4n3CCCO)n2)cc1Cl (centres undefined),17,.,.,.,.,2µM*
COc1ccc(C(=O)/C=C/c2ccc3c(c2)OCCO3)cc1,12,36%,92*,31*,-21%,-6%
Cc1nn(C)cc1C(N)=O,17,4%,-13,-2,0%,5%
O=C(Nc1ccccc1N1CCCC1)c1cccc(-c2cc3ccccc3oc2=O)c1,41,?,29,18*,?,?
O=C(NCCOc1ccccc1Cl)c1ncn[nH]1,6,37%,14,1,5%,23%
CCN(CC)C(=O)c1ccc(CS(=O)(=O)Cc2ccccc2)cc1,5,22%,-5,1,?,0%
COCCC1CCCCN1C(=O)c1cccc(OC2CCN(C3CCCC3)CC2)c1 (centres undefined),3,2%,-13,7,?,8%
CCN(CC(=O)NC1CC1)S(=O)(=O)c1ccc(OC)cc1,-16,-13%,-14,5,?,-5%
Oc1ccccc1C=NC(N=Cc1ccccc1O)c1ccccc1O (centres undefined),6,.,.,.,.,.
